Assay results: PubChem BioAssay AID1159580 (chemical genetic matrix, 2015)
Among all 5,500 compounds or so, about 2,000 (36%) were called active. Not shown: some 18% with an inconclusive outcome. No stated cut-off is given here; in the data, active means normalized growth mostly below about 0.91 (no sharp cut-off); inconclusive means no clear call, values can overlap the other calls; inactive means mostly above about 0.92. Some of the results follow.

Experiment: chemical genetic growth profiling, strain panel (AID 1159580);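 further: tested at 20 µM; growth read once vehicle control cultures reached saturation at 30 °C; 1 = growth at the plate median or of vehicle wells; lower values mean less growth of the strain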
Conditions: growth OD

Measured: normalized growth

COc1ccc2c(=O)ccoc2c1
inactive: S. cerevisiae deletion strains, locus YJR043C, strain POL32, hits give low values 1.01 | S. cerevisiae deletion strains, locus YJR075W, strain HOC1, hits give low values 1.04 | S. cerevisiae deletion strains, locus YKL009W, strain mrt4, hits give low values 0.99 | S. cerevisiae deletion strains, locus YKL068W, hits give low values 1.03 | S. cerevisiae deletion strains, locus YKL085W, strain MDH1 (second series), hits give low values 1.03 | S. cerevisiae deletion strains, locus YKL085W, strain MDH1, hits give low values 1.03 | S. cerevisiae deletion strains, locus YKL160W, strain elf1, hits give low values 1.02 | S. cerevisiae deletion strains, locus YKL190W, strain CNB1, hits give low values 1.02 | S. cerevisiae deletion strains, locus YKR001C, strain vps1, hits give low values 0.947 | S. cerevisiae deletion strains, locus YKR026C, strain gcn3, hits give low values 1.03 | S. cerevisiae deletion strains, locus YKR091W, strain srl3, hits give low values 1.02 | S. cerevisiae deletion strains, locus YLL001W, strain dnm1, hits give low values 1.02 | S. cerevisiae deletion strains, locus YLL026W, hits give low values 1.02 | S. cerevisiae deletion strains, locus YLL041C, strain sdh2, hits give low values 0.972 | S. cerevisiae deletion strains, locus YLR027C, strain aat2, hits give low values 1.02 | S. cerevisiae deletion strains, locus YLR039C, strain RIC1, hits give low values 1.01 | S. cerevisiae deletion strains, locus YLR058C, strain SHM2, hits give low values 1.02 | S. cerevisiae deletion strains, locus YLR102C, strain apc9, hits give low values 1.01 | S. cerevisiae deletion strains, locus YLR221C, strain rsa3, hits give low values 1.03 | S. cerevisiae deletion strains, locus YLR258W, strain gsy2, hits give low values 1.02 | S. cerevisiae deletion strains, locus YLR262C, strain YPT6 (second series), hits give low values 1.04 | S. cerevisiae deletion strains, locus YLR262C, strain YPT6, hits give low values 1.06 | S. cerevisiae deletion strains, locus YLR268W, strain sec22, hits give low values 0.987 | S. cerevisiae deletion strains, locus YLR320W, strain mms22, hits give low values 1.03 | S. cerevisiae deletion strains, locus YLR330W, strain CHS5, hits give low values 1.02 | S. cerevisiae deletion strains, locus YLR342W, strain FKS1 (second series), hits give low values 1.03 | S. cerevisiae deletion strains, locus YLR342W, strain FKS1, hits give low values 1.02 | S. cerevisiae deletion strains, locus YLR357W, strain rsc2, hits give low values 1.02 | S. cerevisiae deletion strains, locus YLR370C, strain arc18, hits give low values 1.02 | S. cerevisiae deletion strains, locus YLR371W, strain rom2, hits give low values 1.02 | S. cerevisiae deletion strains, locus YLR384C, strain iki3, hits give low values 1.02 | S. cerevisiae deletion strains, locus YLR418C, strain cdc73, hits give low values 0.979 | S. cerevisiae deletion strains, locus YML016C, strain PPZ1, hits give low values 1.01 | S. cerevisiae deletion strains, locus YML032C, strain rad52, hits give low values 0.993 | S. cerevisiae deletion strains, locus YML120C, strain ndi1, hits give low values 1.03 | S. cerevisiae deletion strains, locus YML124C, strain tub3, hits give low values 1.01 | S. cerevisiae deletion strains, locus YMR058W, strain fet3, hits give low values 1.02 | S. cerevisiae deletion strains, locus YMR078C, strain ctf18, hits give low values 1.01 | S. cerevisiae deletion strains, locus YMR125W, strain sto1, hits give low values 1.03 | S. cerevisiae deletion strains, locus YMR129W, hits give low values 1.02 | S. cerevisiae deletion strains, locus YMR205C, strain PFK2, hits give low values 1.03 | S. cerevisiae deletion strains, locus YMR223W, strain ubp8, hits give low values 0.986 | S. cerevisiae deletion strains, locus YMR231W, strain pep5, hits give low values 1.02 | S. cerevisiae deletion strains, locus YMR263W, strain SAP30, hits give low values 1.02 | S. cerevisiae deletion strains, locus YMR307W, strain GAS1, hits give low values 1.02 | S. cerevisiae deletion strains, locus YNL067W, strain RPL9B, hits give low values 1.01 | S. cerevisiae deletion strains, locus YNL071W, strain lat1, hits give low values 1.05 | S. cerevisiae deletion strains, locus YNL128W, strain TEP1, hits give low values 1.03 | S. cerevisiae deletion strains, locus YNL153C, strain GIM3, hits give low values 1.01 | S. cerevisiae deletion strains, locus YNL209W, strain ssb2, hits give low values 1.02 | S. cerevisiae deletion strains, locus YNL233W, strain BNI4, hits give low values 1.01 | S. cerevisiae deletion strains, locus YNL248C, strain rpa49, hits give low values 1.03 | S. cerevisiae deletion strains, locus YNL250W, strain rad50, hits give low values 1.05 | S. cerevisiae deletion strains, locus YNL271C, strain bni1, hits give low values 1 | S. cerevisiae deletion strains, locus YNL298W, strain CLA4, hits give low values 0.977 | S. cerevisiae deletion strains, locus YNL307C, strain MCK1, hits give low values 0.984 | S. cerevisiae deletion strains, locus YNL322C, strain KRE1 (second series), hits give low values 1.03 | S. cerevisiae deletion strains, locus YNL322C, strain KRE1, hits give low values 1.02 | S. cerevisiae deletion strains, locus YNR049C, strain mso1, hits give low values 1.02 | S. cerevisiae deletion strains, locus YNR052C, strain pop2, hits give low values 1 | S. cerevisiae deletion strains, locus YOL006C, strain TOP1, hits give low values 0.962 | S. cerevisiae deletion strains, locus YOL012C, strain htz1 0.848 | S. cerevisiae deletion strains, locus YOL147C, strain pex11, hits give low values 1.01 | S. cerevisiae deletion strains, locus YOR001W, strain rrp6, hits give low values 1.03 | S. cerevisiae deletion strains, locus YOR061W, strain CKA2, hits give low values 1.02 | S. cerevisiae deletion strains, locus YOR069W, strain VPS5, hits give low values 1.01 | S. cerevisiae deletion strains, locus YOR070C, strain gyp1, hits give low values 1.02 | S. cerevisiae deletion strains, locus YOR080W, strain dia2, hits give low values 1.01 | S. cerevisiae deletion strains, locus YOR083W, strain WHI5, hits give low values 1.02 | S. cerevisiae deletion strains, locus YOR106W, strain vam3, hits give low values 1.03 | S. cerevisiae deletion strains, locus YOR136W, strain idh2, hits give low values 1.01 | S. cerevisiae deletion strains, locus YOR144C, strain elg1, hits give low values 1 | S. cerevisiae deletion strains, locus YOR184W, strain ser1, hits give low values 0.988 | S. cerevisiae deletion strains, locus YOR265W, strain rbl2, hits give low values 1.01 | S. cerevisiae deletion strains, locus YOR270C, strain vph1, hits give low values 1.03 | S. cerevisiae deletion strains, locus YOR290C, strain snf2, hits give low values 1.04 | S. cerevisiae deletion strains, locus YOR316C, strain cot1, hits give low values 1.01 | S. cerevisiae deletion strains, locus YPL051W, strain arl3, hits give low values 1.02 | S. cerevisiae deletion strains, locus YPL055C, strain LGE1, hits give low values 1.04 | S. cerevisiae deletion strains, locus YPL078C, strain atp4, hits give low values 1.02 | S. cerevisiae deletion strains, locus YPL106C, strain sse1, hits give low values 1.01 | S. cerevisiae deletion strains, locus YPL240C, strain hsp82, hits give low values 1.03 | S. cerevisiae deletion strains, locus YPL241C, strain CIN2, hits give low values 1.02 | S. cerevisiae deletion strains, locus YPR119W, strain clb2, hits give low values 1.01 | S. cerevisiae deletion strains, locus YPR141C, strain kar3, hits give low values 1.01 | S. cerevisiae deletion strains, locus YPR163C, strain tif3, hits give low values 1.01 | S. cerevisiae deletion strains, locus YPR167C, strain met16, hits give low values 1.02 | S. cerevisiae deletion strains, strain wtn01, hits give low values 0.997 | S. cerevisiae strains, strain wild type, hits give low values 1.02
